Laboratory results as given in PubChem BioAssay (NCATS).
Several values for one entry are separate records, joined by “and”; a condition that tells them apart may be missing. Identical values can stand only once. Inconclusive results are not listed. Where a call stands in place of a potency, no number is given. Some structures have more than one record in an assay (separate samples or runs), and their calls can disagree. Unmarked numbers belong to inactive results. Activity calls are given as the source filed them. Calls follow the shape of the dose curve; as a rule, active = well fitted cell-killing curve with a large enough effect; inconclusive = small, poorly fitted or top-dose-only effect; inactive = no such curve, though single readings can be large or run the other way.

Assay: qHTS of pediatric cancer cell lines to identify multiple opportunities for drug repurposing: Primary screen for NB-EBc1 cells (AID 1347095)
Settings: NB-EBc1 neuroblastoma viability, CellTiter-Glo luminescence, 48 h; series mostly up to 46 µM
From the text: Drug repurposing or repositioning has been offered as a strategy for drug development in oncology programs. This approach has special potential for childhood cancers and other rare or orphan diseases, where the expected return on new drug development has been a disincentive to pharmaceuticals. […] In this project we exploit the poly-pharmacology of drugs to discover new indications via phenotypic screening of a panel of 19 well-characterized cell lines derived from solid tumors seen in children and adolescents. The goal is to identify approved drugs with previously unrecognized anticancer properties that has the potential to reveal new mechanisms and biological processes involved in carcinogenesis or drug resistance. We employed a titration-based paradigm (quantitative high-throughput screening or qHTS), where all compounds were tested at multiple concentrations for their effect on cell viability. Concentration-response curves (CRCs) were derived directly from the primary screen, and both potency and efficacy values were used to identify compounds with robust bioactivity profiles. We screened the NIH Chemical Genomics Center (NCGC) Pharmaceutical Collection (NPC) and Mechanism Interrogation Plate (MIPE) small molecule collections of approved and investigational compounds against these cell lines; and measured metabolically active cells after 48 hours of compound treatment as a proxy for cell viability. […] Assay Submitter: Nathalia J. Martinez, National Center for Advancing Translational Sciences, National Institutes of Health, Rockville, MD, USA; email: natalia.martinez@nih.gov Shen, M et al. Quantitative high-throughput phenotypic screening of pediatric cancer cell lines identifies multiple opportunities for drug repurposing. Oncotarget 2017 Dec 19;9(4):4758-4772. PMID 29435139.
The cells were obtained from University of North Carolina (UNC), Pediatric Preclinical Testing Program (PPT), and Coriell Institute (CI). qHTS cell viability assay: Cells were assayed in growth media at a density of 500-1,000 cells/well. Five microliters of cells were dispensed into 1,536-well, white, solid-bottom, TC-treated plates (Greiner Bio One) using a multidrop dispenser and incubated at 37 degrees C, 5% CO2, under a humidified atmosphere for 5 hours. Twenty-three nanoliters of compounds and controls (neutral control DMSO or positive control bortezomib at final concentration of 2.3 µM) were subsequently transferred by Kalypsys pintool. For primary screens, the MIPE collection was tested at 11-point dilutions (final concentrations range from 0.78 nM to 46 µM) and the NPC collection at 8-point dilutions (final concentrations range from 0.59 nM to 46 µM). Compounds tested in follow-up screens were assayed at 11-point dilutions. Cells were incubated for 48 hours, followed by addition of 3 µL of CellTiter-Glo (Promega). After a 15 min incubation at room temperature, samples were analyzed for luminescence intensity using a ViewLux High-throughput CCD imager equipped with clear filters.
Potency is read from the fitted curve at half-maximal effect.

| Structure (SMILES) | Potency | activity change, negative = cytotoxic |
| --- | --- | --- |
| NS(=O)(=O)c1cc(C(=O)O)c(NCc2ccco2)cc1Cl | inactive | – |
| CNC[C@@H](O)[C@@H](O)[C@H](O)[C@H](O)CO | inactive | – |
| CCc1nc(N)nc(N)c1-c1ccc(Cl)cc1 | 2.66 µM (active) and 5.26 µM (active) | – |
| CCN(CC)C(=S)SSC(=S)N(CC)CC | 11.8 nM (active) and 31.3 µM (active) | – |
| O=C1c2c(O)cc(O)cc2OC(c2ccc(O)c(O)c2)C1O (stereo not given) | inactive | – |
| Cc1nccn1CC1CCc2c(c3ccccc3n2C)C1=O (stereo not given) | inactive | – |
| CN(C)CCc1c[nH]c2ccc(Cn3cncn3)cc12 | inactive | – |
| CC(=O)Nc1ccc(O)cc1 | inactive | – |
| O=C(O)c1cccc(-c2noc(-c3ccccc3F)n2)c1 | inactive | – |
| c1cnc2cc3c(cc2n1)C1CNCC3C1 | inactive | – |
| NC(=NCc1ccccc1)NC(=O)c1nc(Cl)c(N)nc1N | inactive | – |
| CC1=C(C(=O)O)N2C(=O)[C@@H](NC(=O)[C@H](N)C3=CCC=CC3)[C@H]2SC1 | inactive | – |
| CC(C)[C@H](N)C(=O)OCCOCn1cnc2c(=O)[nH]c(N)nc21 | inactive | – |
| Clc1ccc2c(N3CCN(CCCN4CCN(c5ccnc6cc(Cl)ccc56)CC4)CC3)ccnc2c1 | inactive | – |
| O=c1c(O)c(-c2cc(O)c(O)c(O)c2)oc2cc(O)cc(O)c12 | inactive | – |
| CC1(C)C(=O)N(CCN2CCC(C(=O)c3ccc(F)cc3)CC2)c2ccccc21 | inactive | – |
| O=c1c(O)c(-c2ccc(O)cc2O)oc2cc(O)cc(O)c12 | inactive | – |
| CC(S)C(=O)NCC(=O)O (stereo not given) | inactive | – |
| Cc1cccc(C#Cc2ccccc2)n1 | inactive | – |
| Cn1c(NCCN(CCO)CCCc2ccc([N+](=O)[O-])cc2)cc(=O)n(C)c1=O | inactive | – |

| Structure (SMILES) | Potency | activity change, negative = cytotoxic |
| --- | --- | --- |
| Cc1ccc(NC(=O)c2ccc(CN3CCN(C)CC3)cc2)cc1Nc1nccc(-c2cccnc2)n1 | inactive | – |
| CCCCN(CCCC)CCC(O)c1cc2c(Cl)cc(Cl)cc2c2cc(C(F)(F)F)ccc12 (stereo not given) | inactive | – |
| CCCCCCCCOc1ccccc1C(=O)Nc1ccc(C(=O)OCC[N+](C)(CC)CC)cc1 | inactive | – |
| O=C(O)c1cc(=O)c2c(OCC(O)COc3cccc4oc(C(=O)O)cc(=O)c34)cccc2o1 | inactive | – |
| CCCS(=O)c1ccc2nc(NC(=O)OC)[nH]c2c1 (stereo not given) | 10.5 µM (active) | – |
| NNc1nncc2ccccc12 | inactive | – |
| N[C@@H](Cc1cc(I)c(Oc2cc(I)c(O)c(I)c2)c(I)c1)C(=O)O | inactive | – |
| COC(=O)C1=C(C)NC(C)=C(C(=O)OC(C)C)C1c1cccc2nonc12 (stereo not given) | inactive | – |
| Nc1ccc(S(N)(=O)=O)cc1 | inactive | – |
| CC(=O)NC[C@H]1CN(c2ccc(N3CCOCC3)c(F)c2)C(=O)O1 | inactive | – |
| Oc1ccc(-c2nc(-c3ccc(F)cc3)c(-c3ccncc3)[nH]2)cc1 | inactive | – |
| CCC[C@@H]1C[C@@H](C(=O)N[C@@H]([C@H]2O[C@H](SC)[C@H](O)[C@@H](O)[C@H]2O)[C@@H](C)O)N(C)C1 | inactive | – |
| CN(C)c1ccc2nc3ccc(=[N+](C)C)cc-3sc2c1 | 2.09 µM (active) and 2.66 µM (active) | – |
| CCN(CCO)CCCC(C)Nc1ccnc2cc(Cl)ccc12 (stereo not given) | 1.18 µM (active) | 13.9% [at 4.84 µM] |
| C[C@H](Cn1cnc2c(N)ncnc21)OCP(=O)(O)O | inactive | – |
| NCCCCNCCCN | inactive | – |
| Nc1cc(C(Cl)=C(Cl)Cl)c(S(N)(=O)=O)cc1S(N)(=O)=O | inactive | – |
| Cc1nc(Nc2ncc(C(=O)Nc3c(C)cccc3Cl)s2)cc(N2CCN(CCO)CC2)n1 | inactive | – |
| Nc1ccn([C@@H]2O[C@H](CO)[C@@H](O)C2O)c(=O)n1 (stereo not given in full) | inactive | – |
